Bioassay records as filed in PubChem BioAssay.
BAZ2B block: inhibitors of human BAZ2B bromodomain. AlphaScreen BAZ2B-H3K14Ac peptide displacement. Potency, µM (highest dose often 114 µM), hits mostly inhibitors. 360,000 compounds, 4.4% hits; note: nearly all actives have a fitted effect of over 60% in size
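BAZ2B 50 nM plus b-H3(5-23)K14Ac 50 nM, PBS pH 7.4/0.01% Tween-20, 30 min RT; compound added (max 110 uM), 30 min RT; streptavidin donor/Ni-chelate acceptor beads 10 ug/mL final, 20 min dark; AlphaScreen read.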
JMJD2A Tudor inh: blocks the human JMJD2A Tudor domain. 390,000 compounds, 4.4% hits. Potency, µM (titrated, usually from 114 µM), hits mostly inhibitors. AlphaScreen JMJD2A-Tudor / H3K4me3 peptide binding. AID 504339; note: nearly all actives have a fitted effect of over 50% in size
G9a inh: inhibitors of human histone lysine methyltransferase G9a | Q96KQ7 | G9a H3K9 monomethylation, AlphaScreen, 2 h | Potency, µM (highest dose often 102 µM), usual class: inhibitors | 350,000 compounds, 8.8% hits | AID 504332; note: nearly all actives have a fitted effect of over 75% in size
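Step 1: enzyme (final 20 nM) with compound, 15 min RT. Step 2: substrate peptide 500 nM and SAM 20 uM, 2 h RT. Step 3: anti-H3K9me1 antibody and AlphaScreen beads, 10 min, then plate read.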
HP1b chromo inh: HP1-beta chromodomain-methylated histone interaction inhibition | AID 540317 | Potency, µM (highest dose often 114 µM), most hits filed as inhibitors | 390,000 compounds, 0.56% hits | AlphaScreen HP1-beta / biotin-H3K9me3 peptide binding | P83916; note: nearly all actives have a fitted effect of over 70% in size
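HP1-beta protein (50 nM final) preincubated 30 min at room temperature with biotinylated H3(1-18)K9me3 peptide (50 nM) in PBS pH 7.4, 0.01% Tween-20, then compound added for 30 min. AlphaScreen streptavidin donor/nickel chelate acceptor beads (10 ug/mL final), 30 min dark, luminescence read.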
Sfp PPTase inh: Sfp phosphopantetheinyl transferase inhibition; Q9F4F7; Biochemical Sfp PPTase activity, qHTS; Potency, µM, most hits filed as inhibitors; 310,000 compounds, 3.5% hits;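 note: the enzyme is Sfp with the accession as filed and its product quenches rhodamine fluorescence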
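After 15 min at room temperature with compound, 15 nM Sfp received 5 uM rhodamine-CoA plus 12.5 uM BHQ-2-ybbR (50 mM Hepes pH 7.6, 10 mM MgCl2). Rate came from the fluorescence difference over 30 min, ex 525/em 598 nm.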
Hits are given with their value; [ ] = another dose, or the depositor's remark. An excerpt weighted towards active compounds, which were near 12% of everything screened. Calls come from the whole dose curve; as a rule, active = well fitted curve in the direction sought with a large enough effect; inconclusive = small, poorly fitted or top-dose-only effect, or another doubt; inactive = no such curve, though single readings can be large; an effect the other way counts as inactive or inconclusive.

`Oc1c(N=Nc2ccccn2)ccc2ccccc12` gave BAZ2B block 3.2µM, JMJD2A Tudor inh 2.8µM, G9a inh inactive[0.501 µM], HP1b chromo inh 5µM and Sfp PPTase inh inactive.
`CC(C)[C@@H]1NC(=O)c2cc([N+](=O)[O-])cc(I)c2NCCC[C@@H](C(N)=O)NC(=O)[C@H](CO)NC1=O` gave BAZ2B block inconclusive, JMJD2A Tudor inh inactive, G9a inh 40µM, HP1b chromo inh inactive and Sfp PPTase inh inactive.
`CC(=O)Nc1ccc(NC(=O)c2cc([N+](=O)[O-])cc([N+](=O)[O-])c2)cc1` gave BAZ2B block inconclusive, JMJD2A Tudor inh inactive, G9a inh 50µM, HP1b chromo inh inactive and Sfp PPTase inh inactive.
`CC(C)C[C@H](NC(=O)c1[nH]cnc1C(=O)N[C@@H](C)c1ccccc1)C(=O)OCc1ccccc1` gave BAZ2B block inactive, JMJD2A Tudor inh inactive, G9a inh inactive[12.7 µM], HP1b chromo inh inactive and Sfp PPTase inh inactive.
`COc1cccc(C=O)c1OCCCOc1cccc2cccnc12` gave BAZ2B block inactive, JMJD2A Tudor inh inactive, HP1b chromo inh inactive and Sfp PPTase inh inactive.
For CC(C)[C@H](N)c1nnc(SCc2ccc(Cl)cc2)o1 the results were BAZ2B block inactive, JMJD2A Tudor inh 14µM, HP1b chromo inh inactive and Sfp PPTase inh inactive.
For CC1(C)CC(N2CCOCC2)=CC(=[N+]2CCOCC2)C1 the results were BAZ2B block inactive, JMJD2A Tudor inh inconclusive, G9a inh 40µM, HP1b chromo inh inconclusive and Sfp PPTase inh inactive.
`COc1ccc(C(=O)CNC2=NCCC2)cc1` gave JMJD2A Tudor inh inactive, G9a inh inactive, HP1b chromo inh inactive and Sfp PPTase inh inactive.
For COc1ccc(Cl)cc1C(=O)Nc1c2c(nn1-c1ccc(Cl)cc1)CS(=O)(=O)C2 the results were BAZ2B block inactive, JMJD2A Tudor inh inactive, G9a inh inactive and HP1b chromo inh inactive.
Screening CC1(C)Cc2cccc(OCC(=O)Nc3ccc(S(N)(=O)=O)cc3)c2O1 returned BAZ2B block inactive, JMJD2A Tudor inh inactive, G9a inh inactive and HP1b chromo inh inactive.
CN1CCN(C(=O)c2ccccc2Nc2ccc(SC(F)F)cc2)CC1 was read as BAZ2B block inactive, JMJD2A Tudor inh inactive, G9a inh inconclusive, HP1b chromo inh inactive and Sfp PPTase inh inactive.
For O=C(NCC1CC1)Nc1ccc(Cl)cc1 the results were BAZ2B block inactive, JMJD2A Tudor inh inactive, G9a inh inactive, HP1b chromo inh inactive and Sfp PPTase inh inactive.
For O=C(Cc1c[nH]c2ccccc12)Nc1cccc(S(=O)(=O)N2CCCCC2)c1 the results were BAZ2B block inconclusive, G9a inh 45µM and Sfp PPTase inh inactive.
Screening COc1ccc(N2CCN(C(=O)c3ccc(NC(=O)c4nsc5ccccc45)cc3)CC2)cc1 returned BAZ2B block inconclusive, JMJD2A Tudor inh inconclusive, G9a inh 10µM and HP1b chromo inh inactive.
CCCCCCCC1CC(/C(C)=N/NC(N)=O)OC1=O (centres undefined) was read as BAZ2B block inactive, JMJD2A Tudor inh 40µM, G9a inh inactive, HP1b chromo inh inactive and Sfp PPTase inh inactive.
For CC(C)(C)c1nc(SCC(=O)N2CCCC2)c2ccccc2n1 the results were BAZ2B block inactive, JMJD2A Tudor inh inactive, G9a inh 50µM, HP1b chromo inh inactive and Sfp PPTase inh inactive.
`O=c1oc2ccccc2c(Cl)c1CN1CCCCC1` gave BAZ2B block inactive, JMJD2A Tudor inh inactive, G9a inh 50µM, HP1b chromo inh inactive and Sfp PPTase inh inactive.
`Brc1cccc(-c2nnc(SCc3ccon3)n2-c2ccccc2)c1` gave BAZ2B block inactive, JMJD2A Tudor inh inactive, G9a inh inactive, HP1b chromo inh inactive and Sfp PPTase inh inactive.
`Cc1ccccc1OCC(=O)OCC(=O)Nc1ncc(Cl)c(C)c1Cl` gave BAZ2B block 56µM, JMJD2A Tudor inh inconclusive, G9a inh inactive[2.33 µM] and HP1b chromo inh inactive.
Screening COc1ccc(C2=NN(C(=O)CCCC(=O)O)C(c3cn(-c4ccccc4)nc3-c3ccccc3)C2)cc1 (centres undefined) returned BAZ2B block 56µM, JMJD2A Tudor inh 56µM, G9a inh inconclusive, HP1b chromo inh inactive and Sfp PPTase inh inactive.
For COCCn1c(SCC(=O)c2cccc(OC)c2)nnc1-c1ccco1 the results were BAZ2B block inactive, JMJD2A Tudor inh inactive, G9a inh inactive, HP1b chromo inh inactive and Sfp PPTase inh inactive.
`COc1ccc(OC)c(S(=O)(=O)Nc2ccc(O)c3ccccc23)c1` gave BAZ2B block 45µM, JMJD2A Tudor inh inconclusive, G9a inh 5.6µM, HP1b chromo inh 71µM and Sfp PPTase inh 20µM.
